# Hits are enriched below; roughly 7.9% of the tested compounds scored in any of these assays.
# Lassa entry inh – blocks Lassa virus binding to or entry into cells; Lassa virus pseudotype entry inhibition, cell reporter; Potency, µM (titrated, usually from 37.9 µM), inactives show at the highest dose activity change, negative = inhibition, hits mostly inhibitors; 300,000 tested, 1.2% active; AID 540256; calls by dose curve; tested in HEK293 cells; further: potency means the concentration at half of the fitted maximal effect; nearly all actives have a fitted effect of over 50% in size
# FMDV inh – foot and mouth disease virus antiviral activity; 410,000 tested, 1.2% active; FMDV antiviral cell-based qHTS; Potency, µM (highest dose often 57.9 µM), for the others: at the top dose activity change, negative = inhibition, actives largely listed as inhibitors; calls by dose curve; tested in HEK293T cells; further: read-out not given here; potency means the concentration at half of the fitted maximal effect; nearly all actives have a fitted effect of over 45% in size
# MARV entry inh – inhibitors of Marburg virus binding or cell entry; Marburg virus pseudotyped entry inhibition, cell reporter; Potency, µM (series often up to 37.8 µM), for the others: at the highest dose activity change, negative = inhibition, most hits filed as inhibitors; 300,000 tested, 1.8% active; AID 540276; calls by dose curve; tested in HEK293 cells; further: potency means the concentration at half of the fitted maximal effect
# HCV inh – inhibitors of hepatitis C virus infection. Huh7.5.1 HCVcc-Cre infection, luciferase reporter, 44 h. Potency, µM (titrated, usually from 41.8 µM), for inactives: at the top dose activity change, negative = inhibition, actives largely listed as inhibitors. 340,000 tested, 3.4% active; active means well fitted inhibition curve with a large enough effect; inconclusive means small, poorly fitted or top-dose-only effect, or another doubt; inactive means no such curve, though single readings can be large or run the other way; further: potency means the concentration at half of the fitted maximal effect
#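 Luciferase read-out (15 sec integration) after a 15 min room-temperature substrate step quantifies HCVcc-Cre infection. Cells, 1,000 per well, had compound added 4 h post-plating, then virus at ~0.5 moi, and were cultured 44 h.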
# HCMV antiviral – human cytomegalovirus inhibition; HFF cells, HCMV-luciferase reporter, 72 h; hits give low values; activity change, negative = inhibition, % at 57.5 µM; 410,000 tested, 4.5% active; in the data active means activity change below about -60%; inconclusive means no clear call, values can overlap the other calls; inactive means above about -39%
#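 Steps: HFFs plated, 16 h 37C; compounds added; HCMV-luciferase added to MOI 1 PFU/cell; 72 h 37C; OneGlo reagent, 5 min room temperature; luminescence read, normalized to controls.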
# * hit, by the source's call; ? = inconclusive; nt = no result shown; [ ] = dose if it differs, or a comment. On the % scale 0 is the no-effect control and ±100 the full control effect.
SMILES,Lassa entry inh,FMDV inh,MARV entry inh,HCV inh,HCMV antiviral
CN(Cc1cccc(-c2ccncc2)c1)C(=O)Oc1ccccc1Cc1ccccc1,nt,22.4µM*,nt,nt,nt
COc1cccc(CCN2CCC(CNS(=O)(=O)c3cc(-c4cc(C)no4)ccc3C)CC2)c1,nt,?,nt,12.6µM*,0.0
COc1ccc(C)cc1NC(=O)COCc1cc(-c2ccc(F)cc2)on1,?,-24.6%,nt,nt,8.7
COc1ccc(OC)c(-c2csc(NC(=O)Cc3ccccc3OC)n2)c1,7.94µM*,46.8%,?,?,29.8
COC(=O)c1ccccc1NC(=O)c1c(C)oc2ncn(C)c(=O)c12,19.5%[46.1 µM],11.9%,6.5%[46.1 µM],nt,-90.9*
COc1ccc(CCNc2ncnc3sc(C(=O)N(C)C)c(C)c23)cc1OC,nt,-13.2%,nt,nt,nt
CCn1c(CNC(=O)c2ccco2)nnc1SCC(=O)c1ccccc1,nt,6.3%,nt,22.7%,-61.8*
CC(CN1CCCCC1)OC(=O)c1ccc(Cl)cc1 (centres undefined),-7.2%,-16.2%,9.7%,17.7%,4.4
C=CCN(c1ccccc1)S(=O)(=O)c1cccc(C(=O)N(CC)CC(=O)Nc2c(F)cccc2F)c1,17.8µM*,2.0%,?,nt,6.6
O=Cc1[nH]c2ccccc2c1N(C(=O)CCl)c1ccc([N+](=O)[O-])cc1,?,-19.2%,?,?,-101.1*
Cc1ccn(-c2ccc(NC(=O)c3cccs3)cc2)n1,?,16.6%,?,?,124.3
[O-]/[N+](=C/c1ccc(F)cc1)c1ccccc1,-12.9%,0.0%,2.9%,9.1%,-79.9*
CCCC[C@@H](C(=O)O)[C@H](C)CC(=O)Nc1cccc(C(=O)O)c1,nt,nt,9.5%,nt,nt
COc1ccccc1C(=O)Nc1nc(-c2ccc(S(=O)(=O)N3CCOCC3)cc2)cs1,3.66µM*,3.16µM*,7.3µM*,3.55µM*,-94.8*
O=C(c1cc(-c2ccncc2)nc2ccccc12)N1CCN(c2ncccn2)CC1,-13.5%,-22.3%,1.12µM*,?,6.5
S=c1[nH]cnc2scc(-c3ccc(Br)cc3)c12,-28.8%[46.1 µM],-20.5%,?,?,-86.8*
Oc1ccccc1Cn1c(-c2ccccc2O)nc2ccccc21,-8.9%,-12.8%,8.1%,-24.0%,17.0
CCc1nc(Cl)c(C#N)c2c1CCCC2,17.2%[46.1 µM],-19.5%,?,?,-87.6*
CN(C)C(CNc1ncnc2sccc12)c1ccccc1 (centres undefined),2.0%,-3.8%,?,-15.2%,-24.5
CC(=O)c1c(C)[nH]c(C(=O)CN(C)CC(=O)Nc2ccccc2Cl)c1C,?,?,?,?,-15.0
COc1cccc(N2CCN(C(=O)c3ccc(CS(=O)Cc4ccc(Cl)cc4)o3)CC2)c1 (centres undefined),-9.5%[46.1 µM],-7.7%,-13.2%[46.1 µM],?,-17.2
O=C(COc1ccc(F)cc1)N1CCCCCCC1,12.6%[46.1 µM],15.7%,29.5%[46.1 µM],14.6%,32.9
Cc1c(OC(C)C(=O)NCC(O)c2ccccc2)ccc2c3c(c(=O)oc12)CCCC3 (centres undefined),nt,0.0%,nt,25.1µM*,0.0
CCCCCCc1cc2cc(C(=O)NCc3ccccc3)c(=N)oc2cc1O,1.6%,-11.1%,?,-2.1%,-69.3*
Cc1cccc(OCC(=O)Nc2ccc3c(c2)nc(CCN2CCCCC2)n3C)c1,nt,-3.3%,nt,-21.7%,-86.2*
SMILES,Lassa entry inh,FMDV inh,MARV entry inh,HCV inh,HCMV antiviral
Cc1ccccc1NC(=O)Cc1nc(-c2c[nH]c(C(=O)N3CCCC3)c2)cs1,nt,?,nt,?,13.7
Cc1ccc2oc(=O)c3cc(C(=O)Nc4ccccc4C(N)=O)sc3c2c1,2.2%[46.1 µM],12.5%,11.7%[46.1 µM],nt,5.5
CCc1sc(C(=O)Nc2nccs2)cc1C,?,-8.5%,?,-11.1%,115.7
O=C(Cc1ccccc1)N/N=C/c1cc(Br)cc(Br)c1O,?,-1.4%,?,?,54.8
CC(C)C(=O)NC(c1cccs1)c1cc([N+](=O)[O-])c2cccnc2c1O (centres undefined),-6.7%,-25.3%,?,?,nt
Cc1ccc(NC(=O)N(Cc2ccc3c(c2)OCO3)C2CCN(Cc3ccccc3)CC2)cc1Cl,11.2µM*,-15.2%,nt,nt,-70.7*
Cc1ccc(CNC(=O)C2CCN(S(=O)(=O)c3c(C)noc3/C=C/N(C)C)CC2)cc1,nt,19.6%,nt,18.3%,-17.3
Cc1cc(N2CCOCC2)nc2ccc(NC(=O)CCC(=O)N3CCN(c4cccc(C(F)(F)F)c4)CC3)cc12,?,-26.8%,?,11.2µM*,58.8
CCC(C)c1ccc(C(C)NC(=S)NC2CCCCC2)cc1 (centres undefined),?,?,?,?,-73.1*
O=C(NCc1ccccc1F)c1sc2ncccc2c1-n1cccc1,1.1%[46.1 µM],-6.6%,nt,nt,-37.3
CCOc1cc(CNCCN2CCOCC2)ccc1OCc1ccccc1Cl,?,-25.8%,?,2.82µM*,-18.5
CCC(=O)N(Cc1cccs1)[C@@H]1CCOC(C)(C)C1,nt,nt,-15.7%[46.1 µM],nt,nt
O=C1C(c2nnnn2-c2ccc(F)cc2)N(C2CC2)C(=O)N1c1ccccc1 (centres undefined),nt,nt,nt,nt,-5.8
COc1ccc(N2CCN(C(=O)Oc3ccc([N+](=O)[O-])cc3)CC2)cc1,nt,?,nt,nt,5.4
Cc1ccc(C(=O)NCCc2cccs2)cc1,?,-70.5%,1.83µM*,-20.9%,-61.0*
Cc1nc2ccc(C(=O)N3CCN(c4ccccn4)CC3)cc2s1,9.1%,-6.7%,?,8.2%,-93.4*
O=C(O)c1ccc(NC2=C(Cl)C(=O)c3ccccc3C2=O)cc1,nt,25.1µM*,nt,?,?
CCOc1cc(/C=N/NC(=O)c2ccc(CN3CCOCC3)cc2)ccc1OCc1ccccc1,?,22.4µM*,?,?,-72.7*
O=C(N/N=C/c1ccc([N+](=O)[O-])o1)c1ccc2c(c1)OCO2,nt,-25.0%,nt,?,-96.5*
c1cncc(CNc2ncnc3sccc23)c1,-12.9%[46.1 µM],?,-10.3%[46.1 µM],-28.0%,-12.8
Cc1ccc(Cn2c(SCC(N)=O)nc3c2c(=O)n(C)c(=O)n3C)cc1,0.0%,nt,6.0%,11.2µM*,97.2
O=C(Cc1ccccc1)N/N=C/c1ccc([N+](=O)[O-])s1,?,?,?,11.2µM*,-29.3
